# “And” between values parts separate entries of the source, which are not always exact repeats. Equal entries are not always repeated. Values without a mark were called inactive. Calls come from the whole dose curve.
# Target: Glucocorticoid receptor (Homo sapiens) (UniProt P04150)
# Test: GR-EFC Redistribution (AID 451)
# Settings: CHO-K1 GR-EFC translocation, beta-gal luminescence, 2 h
# Excerpt: NIH Molecular Libraries Screening Centers Network [MLSCN]
# NIH Chemical Genomics Center [NCGC]
# The glucocorticoid receptor (GR) is a cytoplasmic receptor that belongs to the nuclear receptor family of ligand-dependent transcription factors. Upon glucocorticoid binding to its receptor, the glucocorticoid-GR complex translocates into the nucleus, where it binds as a dimer to specific DNA sequences (glucocorticoid response elements), enhancing or suppressing transcription of a wide variety of glucocorticoid-responsive genes. In addition to their important roles in normal physiology and metabolism, glucocorticoids are administered exogenously as treatments for a wide variety of allergic, autoimmune, and neoplastic conditions. Identification of compounds that modulate aspects of GR signalling would be useful in dissecting glucocorticoid response pathways as well as developing GR modulators with more targeted clinical effects.
# Traditionally, GR modulators have been identified using receptor binding or direct transactivation assays. However, assays for glucocorticoid-dependent nuclear translocation can also be used to screen for compounds affecting GR signaling.
# Immunocytochemical staining has been used to assay for GR translocation, but is not suitable for high throughout screening due to the multiple reagent addition and wash steps required. Recently, a novel cell-based GR assay in Enzyme Fragment Complementation (EFC) format was developed by DiscoveRx (Fremont, CA). The assay uses EFC of b-galactosidase (b-gal) as an indicator of GR-translocation in engineered CHO-K1 biosensor cells. The enzyme acceptor (EA) fragment of b-gal resides in the nucleus , as designed through the use of a proprietary set of sequence additions and modifications. The small peptide enzyme donor (ED) fragment of b-gal is fused directly to the C-terminus of GR, and is localized in the cytoplasm is the absence of receptor signaling. Upon binding to a GR ligand, the complex translocates to the nucleus, where intact enzyme activity is restored by complementation and b-gal activity is detected. We optimized this GR-EFC assay in homogenous 1536-well plate assay format for high throughput screening.
# NCGC Assay Protocol Summary:
# CHO-K1 cells stably expressing NLS-enzyme acceptor fragment (EA) of b-gal and GR-enzyme donor (ED) fragment of b-gal were maintained in F12 medium (Invitrogen, Carlsbad, CA) at 37 Celsius degrees under a humidified atmosphere containing 5% CO2 and 95% air. The medium contained 10% FBS, 2 mM L-glutamine, 50 U/ml penicillin 50 ug/ml streptomycin, and 250 ug/ml hygromycin and 500 ug/ml G418 (Invitrogen).
# GR-translocation was measured beta-gal enzyme activity using the PathHunter Detection Kit containing cell membrane permeablizing reagent and beta-gal substrate (DiscoveRx, Fremont, CA). All compounds were screened as titrations from 0.6 nM to 46 uM final concentration. The assay was performed in 1536-well format as follows:
# 5 uL cell suspension (1,000 cells)/well
# Incubation at 37 Celsius degrees for two hours
# 1.25 uL 1X detection buffer from the kit supplied by DiscoveRx
# Incubation at room temperature for one hour
# Read plate in luminescence mode in ViewLux plate reader (PerkinElmer)
# Keywords: NIH Roadmap, MLSCN, MLI, MLSMR, GR-EFC, GREFC, qHTS, NCGC
# Potency is the fitted concentration of half-maximal effect.
# Glucocorticoid receptor (Homo sapiens), sequence (P04150 whole entry, looked up): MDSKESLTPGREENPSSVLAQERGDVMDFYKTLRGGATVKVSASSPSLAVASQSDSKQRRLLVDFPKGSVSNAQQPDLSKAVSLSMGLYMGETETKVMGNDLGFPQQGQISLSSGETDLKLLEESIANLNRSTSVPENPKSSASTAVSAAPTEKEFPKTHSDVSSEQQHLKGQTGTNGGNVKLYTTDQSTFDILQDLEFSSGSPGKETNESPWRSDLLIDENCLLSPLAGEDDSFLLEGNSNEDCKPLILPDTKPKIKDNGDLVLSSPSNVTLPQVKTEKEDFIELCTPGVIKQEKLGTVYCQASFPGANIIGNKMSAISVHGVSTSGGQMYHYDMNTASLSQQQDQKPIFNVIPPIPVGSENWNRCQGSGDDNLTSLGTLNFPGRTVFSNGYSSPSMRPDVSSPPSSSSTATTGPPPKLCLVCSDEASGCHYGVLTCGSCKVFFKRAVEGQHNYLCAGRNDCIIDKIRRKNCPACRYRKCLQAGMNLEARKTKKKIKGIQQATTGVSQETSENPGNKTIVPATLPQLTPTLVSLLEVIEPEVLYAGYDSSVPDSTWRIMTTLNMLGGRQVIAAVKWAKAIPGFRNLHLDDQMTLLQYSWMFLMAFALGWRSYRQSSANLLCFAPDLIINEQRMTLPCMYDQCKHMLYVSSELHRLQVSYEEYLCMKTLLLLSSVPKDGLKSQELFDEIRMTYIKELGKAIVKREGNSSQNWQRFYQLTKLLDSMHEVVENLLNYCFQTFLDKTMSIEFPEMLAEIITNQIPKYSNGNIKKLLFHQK
row,Structure (SMILES),Potency
1,CCCN1CCO[C@@H]2c3cc(O)ccc3OC[C@H]21,> 46 µM
2,CCCN1CCO[C@@H]2c3cc(O)ccc3OC[C@@H]21,> 46 µM
3,CC(=O)NCCc1c[nH]c2ccccc12,> 46 µM
4,c1ccc(CCCN2CCN(CCOC(c3ccccc3)c3ccccc3)CC2)cc1,> 46 µM
5,Cc1c(C(=O)c2cccc3ccccc23)c2cccc3c2n1[C@H](CN1CCOCC1)CO3,> 46 µM
6,Cc1nccc2c1[nH]c1ccccc12,> 46 µM and > 20.6 µM
7,Clc1cnc(Oc2ccc(Oc3ncc(Cl)cc3Cl)cc2)c(Cl)c1,> 46 µM
8,COc1ccc2c(c[n+](C)c3c4cc5c(cc4ccc23)OCO5)c1OC,> 46 µM
9,NC(=NCCC[C@H](N)C(=O)O)N[N+](=O)[O-],> 20.6 µM
10,O=c1cccc2n1CC1CNC[C@H]2C1,> 46 µM
11,CCCN1CCC[C@H](c2cccc(O)c2)C1,> 46 µM
12,CN[C@@H]1C[C@@H](c2ccc(Cl)c(Cl)c2)c2ccccc21,> 46 µM
13,CC[C@@]1(O)C(=O)OCc2c1cc1n(c2=O)Cc2cc3ccccc3nc2-1,> 46 µM and > 20.6 µM
14,NCCc1c[nH]c2ccc(O)cc12,> 46 µM and > 20.6 µM
15,COc1ccc(C(=O)c2c(C)n(CCN3CCOCC3)c3cc(I)ccc23)cc1,> 46 µM
16,Cn1cnc(CCN)c1,> 46 µM
17,O=C(O)CC[N+](=O)[O-],> 46 µM
18,CCCN(CCC)[C@@H]1CCc2ccc(O)cc2C1,> 46 µM

row,Structure (SMILES),Potency
1,C#CCOC(=O)C1=CCCN(C)C1,> 46 µM
2,NCCc1c[nH]c2ccccc12,> 46 µM
3,CCOC(=O)c1cncn1[C@H](C)c1ccccc1,> 46 µM
4,CNCCc1c[nH]c2ccc(O)cc12,> 46 µM
5,CCCCc1ccc(C(=O)O)nc1,> 46 µM and > 20.6 µM
6,S=C(NC1CCCCC1)N1CCC(c2cnc[nH]2)CC1,> 46 µM
7,O=C(O)Cc1cnc[nH]1,> 46 µM
8,CC(=O)OCC1=C(C(=O)O)N2C(=O)[C@@H](N)[C@@H]2SC1,> 20.6 µM
9,CC1=NN=C(c2ccc(N)cc2)c2cc3c(cc2C1)OCO3,> 46 µM
10,c1ccc2sc(C3(N4CCCCC4)CCCCC3)cc2c1,> 46 µM
11,C[C@@H](N)Cc1cnc[nH]1,> 46 µM
12,C[C@@H]1O[C@H](C[N+](C)(C)C)C[C@H]1O,> 46 µM
13,CNCCc1ccc(O)c(O)c1,> 46 µM
14,NCc1cc(=O)[nH]o1,> 46 µM
15,O=C1CCCN1CC#CCN1CCCC1,> 46 µM
16,COC(=O)[C@@H](N)CCCN=C(N)N[N+](=O)[O-],> 46 µM
17,CC(C)Oc1cccnc1N(C)C1CCN(Cc2ccccc2)CC1,> 46 µM
18,Cc1nc(-c2ccc(-c3ccc(C(=O)N4CCc5cc6c(cc54)C4(CCN(C)CC4)CO6)cc3)c(C)c2)no1,> 46 µM
